Test results taken from PubChem BioAssay (EPA / NIEHS).
Several values for one entry are separate records, joined by “and”; a condition that tells them apart may be missing. Equal values may be shown once. Where a structure was tested more than once in an assay, its records may differ in their call. Activity calls are given as the source filed them. The calls were made as follows: active = hit-call score of the fitted dose curve at least 0.9, where 1 is the maximum; inactive = score below 0.9.

Experiments:
[1] = ATG_EGR_CIS: Attagene CIS-FACTORIAL HepG2 Assay for human Early Growth Response 1 (EGR1) (AID 2282938); conditions: HepG2 Attagene CIS-FACTORIAL EGR reporter mRNA; actives raise or lower the signal
Summary of the method: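 Endogenous TF activity in HepG2 liver cells was gauged through cis-promoter reporter constructs transiently transfected. After 24 h dosing, reporter mRNA was quantified by RT-PCR and capillary electrophoresis, and curves fitted in both directions versus DMSO.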

[2] = ATG_M_19_CIS: Attagene CIS-FACTORIAL HepG2 Assay for M19 Transcription Factor (Internal Marker) (AID 2282939); conditions: HepG2 Attagene CIS-FACTORIAL M19 internal marker reporter; actives raise or lower the signal
Summary of the method: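 Internal marker readout, fitted in both directions against DMSO, from HepG2 cells carrying transfected cis-element reporter constructs; RT-PCR and capillary electrophoresis of reporter mRNA after 24 h exposure.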

[3] = ATG_ERE_CIS: Attagene CIS-FACTORIAL HepG2 Assay for Estrogen Response Element (ERE) (AID 2282940); conditions: HepG2 ERE cis-reporter, Attagene RNA transcript; actives raise or lower the signal
Summary of the method: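 After 24 h compound treatment, RNA from transfected HepG2 cells was reverse-transcribed, reporter cDNA PCR-amplified, FAM-labelled, HpaI-cut and resolved by capillary electrophoresis. ERE-driven cis reporter transcripts reflect endogenous factors; gain or loss scored against DMSO.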

[4] = ATG_Ets_CIS: Attagene CIS-FACTORIAL HepG2 Assay for human Erythroblast Transformation Specific (ETS) (AID 2282941); conditions: HepG2 ETS cis-reporter transcription; AC50: actives raise or lower the signal unless noted; outcome: actives raise or lower the signal unless noted
Summary of the method: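 RT-PCR/capillary electrophoresis fluorescence read-out of reporter mRNA; HepG2 transient multi-reporter transfection; 24 h compound exposure; gain or loss of signal fitted bidirectionally relative to DMSO.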

[5] = molecular target: Hepatocyte nuclear factor 3-beta (Homo sapiens) (UniProt Q9Y261); experiment: ATG_FoxA2_CIS: Attagene CIS-FACTORIAL HepG2 Assay for human Forkhead box A2 (FOXA2) (AID 2282942); conditions: HepG2 cis-reporter transcription factor activity, 24 h; actives raise or lower the signal
Summary of the method: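 Endogenous transcription factor activity was read in HepG2 cells carrying transiently transfected cis-promoter reporter units. After 24 h dosing, reporter mRNA was quantified by RT-PCR and capillary electrophoresis, and values fitted bidirectionally versus DMSO.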

[6] = ATG_FoxO_CIS: Attagene CIS-FACTORIAL HepG2 Assay for human Forkhead box O (FoxO) (AID 2282943); conditions: HepG2 Attagene cis-reporter, FoxO element, mRNA; actives raise or lower the signal
Summary of the method: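 Transfected HepG2 reporter cells exposed to test chemical for 24 h; reporter RNA measured by reverse transcription, PCR and fluorescent capillary electrophoresis; curves fitted for increases and decreases against DMSO.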

[7] = ATG_GATA_CIS: Attagene CIS-FACTORIAL HepG2 Assay for human GATA Binding Protein (AID 2282944); conditions: HepG2 GATA cis-element reporter, Attagene multiplex mRNA; actives raise or lower the signal
Summary of the method: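 Reporter transcripts from a GATA cis-regulated unit, among multiplexed reporters in transfected HepG2 cells, were measured by RT-PCR with capillary electrophoresis after 24 h dosing. Induction or loss scored relative to DMSO.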

[8] = ATG_GLI_CIS: Attagene CIS-FACTORIAL HepG2 Assay for human Zinc Finger Protein GLI1 (AID 2282945); conditions: HepG2, Attagene cis-factorial reporter mRNA, GLI element; actives raise or lower the signal
Summary of the method: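 Transiently transfected HepG2 cells report endogenous transcription factor activity via cis-element-driven reporter units. After 24 h compound exposure, reporter mRNA was measured by RT-PCR with capillary electrophoresis; bidirectional fitting against DMSO baseline.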

[9] = molecular target: Bile acid receptor (Homo sapiens) (UniProt Q96RI1); experiment: ATG_IR1_CIS: Attagene CIS-FACTORIAL HepG2 Assay for human Nuclear Receptor Subfamily 1 Group H Member 4 (NR1H4), IR1 submotif (AID 2282946); conditions: IR1 reporter transcription, actives raise or lower the signal
Summary of the method: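 Fluorescence of capillary-separated, HpaI-digested RT-PCR reporter products gave IR1-element mRNA induction in HepG2 cells 24 h after dosing. Endogenous transcription factors drove the cis-regulated reporters; activity was fitted bidirectionally against DMSO.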

[10] = ATG_GRE_CIS: Attagene CIS-FACTORIAL HepG2 Assay for human Glucocorticoid Response Elements (GRE) (AID 2282947); conditions: HepG2 GRE cis-reporter, Attagene multiplex mRNA; AC50: actives raise or lower the signal unless noted; outcome: actives raise or lower the signal unless noted
Summary of the method: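 Fluorescence intensity of reporter-specific cDNA fragments, separated by capillary electrophoresis, provides the signal. Constructs carry cis-regulating promoters in transiently transfected HepG2 liver cells; 24 h incubation; fitting is bidirectional against DMSO.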

Measured: AC50

Sequence of Bile acid receptor (Homo sapiens) (Q96RI1 whole entry, looked up): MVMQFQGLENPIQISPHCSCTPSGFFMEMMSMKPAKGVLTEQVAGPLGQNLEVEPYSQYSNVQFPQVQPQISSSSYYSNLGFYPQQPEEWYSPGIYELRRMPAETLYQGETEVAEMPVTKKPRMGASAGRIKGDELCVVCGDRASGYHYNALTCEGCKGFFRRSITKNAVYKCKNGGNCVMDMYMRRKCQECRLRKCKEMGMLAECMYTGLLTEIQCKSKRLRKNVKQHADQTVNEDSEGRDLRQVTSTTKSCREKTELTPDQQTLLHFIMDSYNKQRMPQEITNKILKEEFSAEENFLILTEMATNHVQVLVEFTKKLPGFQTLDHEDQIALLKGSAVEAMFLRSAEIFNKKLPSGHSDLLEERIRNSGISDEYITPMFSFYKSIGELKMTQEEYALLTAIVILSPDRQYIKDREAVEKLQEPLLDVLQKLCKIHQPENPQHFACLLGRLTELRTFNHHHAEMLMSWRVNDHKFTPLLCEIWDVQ
Sequence of Hepatocyte nuclear factor 3-beta (Homo sapiens) (Q9Y261 whole entry, looked up): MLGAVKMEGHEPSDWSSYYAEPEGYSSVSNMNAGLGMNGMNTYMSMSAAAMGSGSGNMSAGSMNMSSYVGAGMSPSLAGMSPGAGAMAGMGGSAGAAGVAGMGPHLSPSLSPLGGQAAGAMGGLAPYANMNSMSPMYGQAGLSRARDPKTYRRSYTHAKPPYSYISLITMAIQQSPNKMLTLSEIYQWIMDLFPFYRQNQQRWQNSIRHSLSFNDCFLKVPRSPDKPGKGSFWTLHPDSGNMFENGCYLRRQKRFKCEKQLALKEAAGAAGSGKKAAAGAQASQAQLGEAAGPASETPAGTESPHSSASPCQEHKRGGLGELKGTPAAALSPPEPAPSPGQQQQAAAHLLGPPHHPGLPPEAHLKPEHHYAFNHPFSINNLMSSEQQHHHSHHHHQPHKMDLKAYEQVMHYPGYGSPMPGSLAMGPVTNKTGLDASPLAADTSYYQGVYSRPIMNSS

CCOC(=O)c1nc(C(Cl)(Cl)Cl)n(-c2ccc(Cl)cc2Cl)n1
active: [1] 100 µM | [4] 100 µM | [8] 164 µM | [9] 26.6 µM | [10] 169 µM
inactive: all other assays above

Cc1cc(C(C)(C)C)c(O)c(C(C)(C)C)c1
inactive: [1] | [2] | [4] | [5] | [6] | [7] | [8] | [10]
active: [2] 97.1 µM | [4] 33.4 µM | [8] 97.4 µM

CCOC(=O)CN[C@@H](C(=O)N1CC[C@H]1C(=O)NCc1ccc(/C(N)=N/O)cc1)C1CCCCC1
inactive: all assays above

O=C1OC2(c3ccccc31)c1cc(I)c(O)c(I)c1Oc1c2cc(I)c(O)c1I
active: [1] 36.1 µM and 29.8 µM | [5] 29.9 µM
inactive: [1] | [2] | [4] | [5] | [6] | [7] | [8]

CC1COCc2cc3c(cc21)C(C)(C)C(C)C3(C)C (stereo not given)
active: [1] 152 µM | [7] 158 µM
not listed: [9] | [10]
inactive: all other assays above

CCCCCCCCCCCC[N+](C)(C)CCCCCCCCCCCC
active: [4] 36.3 µM
not listed: [10]
inactive: all other assays above

Cc1ccc2ccc3ccc(C)cc3c2c1
inactive: all assays above

O=C(O)CCC(F)(F)C(F)(F)C(F)(F)C(F)(F)C(F)(F)C(F)(F)F
not listed: [10]
inactive: all other assays above

O=C(O)C(F)(F)OC(F)(F)C(F)(F)OC(F)(F)C(F)(F)OC(F)(F)C(F)(F)C(F)(F)C(F)(F)F
active: [1] 19.6 µM and 25.7 µM | [7] 76.5 µM
inactive: [2] | [3] | [4] | [5] | [6] | [7] | [8] | [9] | [10]

CCCCc1oc2ccccc2c1C(=O)c1cc(I)c(OCCN(CC)CC)c(I)c1
active: [1] 20.3 µM | [2] 97.7 µM
not listed: [9] | [10]
inactive: all other assays above

CCOC(C)=O
active: [7] 100 µM
inactive: [1] | [2] | [3] | [4] | [5] | [6] | [7] | [8] | [10]

Oc1cc2ccccc2cc1O
active: [3] 100 µM
inactive: all other assays above

CCO[Si](CCC1CCC2OC2C1)(OCC)OCC (stereo not given)
not listed: [9] | [10]
inactive: all other assays above

CCc1cccc(CC)c1N(COC)C(=O)CS(=O)(=O)O
inactive: all assays above

CCCCCCCC(OC)OC
not listed: [9] | [10]
inactive: all other assays above

COCN(COC)c1nc(N(COC)COC)nc(N(COC)COC)n1
active: [3] 23.7 µM
not listed: [8] | [9] | [10]
inactive: all other assays above

Cc1ccccc1OCC(=O)O
active: [5] 26 µM
not listed: [10]
inactive: all other assays above

COc1cccc(O)c1
not listed: [10]
inactive: all other assays above

CC(C)(C)c1ccc(O)c(O)c1
active: [1] 48.7 µM [middle of 4 runs]
inactive: [1] | [2] | [4] | [5] | [6] | [7] | [8]

FC(F)(F)C(F)(F)C(F)(F)Br
inactive: all assays above

O=C(C=C(O)C(F)(F)F)C(F)(F)F
not listed: [10]
inactive: all other assays above

Oc1ccc(Cc2ccccc2O)cc1
active: [3] 7.8 µM
inactive: all other assays above

O=C(Nc1ccc(Cl)c(Cl)c1)c1cc(Cl)cc(Cl)c1O
active: [1] 8.8 µM | [5] 0.502 µM | [8] 50.6 µM | [9] 52.4 µM
not listed: [10]
inactive: all other assays above

C=C(c1ccc(C(=O)O)cc1)c1cc2c(cc1C)C(C)(C)CCC2(C)C
inactive: [1] | [2] | [3] | [4] | [5] | [6] | [7] | [10]
active: [1] 11.1 µM | [2] 34.1 µM | [3] 0.0545 µM | [7] 35.6 µM

CCCCC(CC)C(=O)OCCOCCOCCOCCOC(=O)C(CC)CCCC (stereo not given)
inactive: all assays above

O=C1Cc2ccccc2N1c1c(Cl)cccc1Cl
active: [3] 6.29 µM | [9] 100 µM
not listed: [10]
inactive: all other assays above

NC(=NCCCCCCN=C(N)/N=C(\N)Nc1ccc(Cl)cc1)/N=C(\N)Nc1ccc(Cl)cc1
active: [1] 5.68 µM | [2] 26.1 µM | [4] 7.45 µM and 6.93 µM | [6] 22.9 µM
inactive: [1] | [2] | [4] | [5] | [6] | [7] | [8]

O=C(c1cc(O)c(O)c(O)c1)c1ccc(O)c(O)c1O
inactive: all assays above

Brc1cc(Br)c(Oc2c(Br)cc(Br)c(Br)c2Br)cc1Br
not listed: [10]
inactive: all other assays above

CCCCCCCCCCCCCCCC(=O)OC
inactive: all assays above

CC(C)(c1ccc(Oc2ccc(N)cc2)cc1)c1ccc(Oc2ccc(N)cc2)cc1
not listed: [8] | [9] | [10]
inactive: all other assays above

CCCCCCCCCCCC[N+](C)(C)Cc1ccccc1
inactive: [1] | [2] | [4] | [5] | [6] | [7] | [9] | [10]
active: [1] 17.3 µM | [4] 11.1 µM

NCCN
not listed: [9] | [10]
inactive: all other assays above

CCOC=O
active: [3] 59.3 µM
inactive: all other assays above

COC(O)c1ccccc1 (stereo not given)
active: [3] 18.1 µM
not listed: [10]
inactive: all other assays above

COC(=O)C(F)(F)C(F)(F)C(F)(F)C(F)(F)C(F)(F)F
inactive: all assays above

CN(C)CCOC(c1ccccc1)c1ccccc1
not listed: [9] | [10]
inactive: all other assays above

C=COC(=O)C(C)(C)CCCCCC
active: [3] 100 µM
inactive: all other assays above

NNc1nc(-c2ccc([N+](=O)[O-])cc2)cs1
inactive: all assays above

O=C(NCc1ncc(C(F)(F)F)cc1Cl)c1c(Cl)cccc1Cl
inactive: all assays above

CCCCCC(C)OC(=O)COc1ccc(Cl)c2cccnc12 (stereo not given)
inactive: all assays above

CCCCCCCCCCCC(=O)NCCCN(C)C
active: [1] 20.3 µM | [6] 20.3 µM | [7] 17.2 µM | [9] 16.4 µM | [10] 14.9 µM
inactive: all other assays above

C=CC(F)(F)C(F)(F)C(F)(F)C(F)(F)F
inactive: all assays above

C=CC(C)(CCC=C(C)C)OC(C)=O (stereo not given)
inactive: all assays above

c1cc[nH]c1
inactive: all assays above

O=C1OC(=O)c2cc(-c3ccc4c(c3)C(=O)OC4=O)ccc21
inactive: all assays above

FC(F)(F)C1(F)C(F)(F)C(F)(F)C(F)(F)C(F)(C(F)(F)F)C1(F)F (stereo not given)
inactive: all assays above

O=C1OC(=O)C(F)(F)C1(F)F
inactive: all assays above
